According to PubChem BioAssay:
Where “and” joins values, the source holds several entries; their conditions need not be identical. Equal values may be shown once. Calls of active or inactive are those of the source.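 Rule for the calls: active = inhibition at or above 50% relative to wild type and mutant plate controls; inactive = inhibition below 50%.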

assay: inhibitors of Chlamydomonas gravitaxis, primary screen, whole organism, Chlamydomonas reinhardtii, WT vs cilia-less mutant, absorbance, 96-well (AID 463189); settings: OD600 absorbance, 2 days, at 10 µM, active compounds read high;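 note: 0% = wild type cc124 cells in DMSO and 100% = ciliumless bld1 mutant cells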

inhibition, active:
N.N.N.N.N.N.N.N.N.N.N.N.N.N.O.O.[Cl-].[Cl-].[Cl-].[Cl-].[Cl-].[Cl-].[Ru+4].[Ru+5].[Ru+5] 97.5%

inhibition, inactive:
CCN(Cc1ccncc1)C(=O)C(CO)c1ccccc1 (stereo not given) 7.61%
O=C(c1ccccc1)c1ccc2n1CCC2C(=O)O (stereo not given) -6.13%
C[C@](N)(Cc1ccc(O)cc1)C(=O)O 6.91%
CC(C)NNC(=O)c1ccncc1 2.86%
CC(C)(C)NCC(O)c1ccc(O)c(CO)c1 (stereo not given) 2.6% and 2.52%
CCCCCCCCCCCCCCCCCCNC(=O)OCC(COP(=O)([O-])OCC[n+]1ccsc1)OC (stereo not given) 7%
CN(C)C(N)=NCCC[C@H](N)C(=O)O 11.1%
COc1cccc(-c2cc(=O)c3ccccc3o2)c1N 0.351%
N#C/C(=C\c1ccc(O)c(O)c1)C(=O)NCc1ccccc1 -4.45%
CCC1(O)CC2CN(CCc3c([nH]c4ccccc34)[C@@](C(=O)OC)(c3cc4c(cc3OC)N(C=O)C3[C@]45CCN4CC=C[C@@](CC)([C@@H](OC(C)=O)[C@]3(O)C(=O)OC)[C@H]45)C2)C1 (stereo not given in full) 1.07%
Cc1scc2c1N(C(=O)CN1CCN(C)CC1)c1ccccc1NC2=O -1.6%
Cc1cc(NC(=O)Nc2ccc3c(ccn3C)c2)sn1 5.1%
O=C1C2C=CC=CC2=NC(=S)N1CCN1CCC(=C(c2ccc(F)cc2)c2ccc(F)cc2)CC1 (stereo not given) -0.94%
O=c1c(O)c(-c2cc(O)c(O)c(O)c2)oc2cc(O)cc(O)c12 9.46%
CCCCNc1c(C(=O)OCC)c(C)nc2c1cnn2CC 8.88%
O=c1[nH]ccc2c(O)cccc12 3.93%
COc1ccccc1N1CCN(CCN(C(=O)c2ccc(F)cc2)c2ccccn2)CC1 0.605%
O=C(O)[C@@H]1C[C@H](C(=O)O)N1 1.3%
Nc1nc2c(ncn2COC(CO)CO)c(=O)[nH]1 3.53%
CC(=O)c1ccc(S(=O)(=O)NC(=O)NC2CCCCC2)cc1 -5.49%
O=c1c(O)c(-c2ccc(O)c(O)c2)oc2cc(O)cc(O)c12 2.39%
Oc1cc2c(c(Cl)c1O)CCNCC2c1ccccc1 (stereo not given) 6.8%
O=C(O)Cc1c[nH]c2ccc(O)cc12 -4.32%
CC(N=C(NC#N)Nc1ccncc1)C(C)(C)C (stereo not given) -9.18%
COC(=O)[C@H](NC(=O)c1cc(-c2ccccc2)nc2ccccc12)c1ccccc1 1.92%
CCSC(N)=Nc1ccc(C(F)(F)F)cc1 3.43%
NC(CCCP(=O)(O)O)C(=O)O (stereo not given) -5.37%
NC(=O)C1=CN(C2OC(COP(=O)(O)OP(=O)(O)OC[C@H]3O[C@@H](n4cnc5c(N)ncnc54)C(OP(=O)(O)O)[C@H]3O)C(O)C2O)C=CC1 (stereo not given in full) -0.493%
OC[C@H]1O[C@@H](n2cnc3c(NCCc4ccccc4)ncnc32)C(O)[C@H]1O (stereo not given in full) -17%
CC(C)CN(C)c1nc(N)c(C(=O)N=C(N)N)nc1Cl -3.31%
C=CCc1ccccc1OCC(O)CN[C@]1(C)CCC[C@H](C(C)(C)NC(=O)CBr)C1 (stereo not given in full) 16.4%
CN1C(=O)CC[C@H]1c1cccnc1 4.07%
NC(=O)c1ncn([C@@H]2O[C@H](CO)[C@@H](O)[C@H]2O)n1 8.25%
NC12CC3CC(CC(C3)C1)C2 -2.58%
CC#CCOC(=O)c1c(C)nc2sc3c(c2c1N)CCC(O)C3 (stereo not given) 11.7%
O=S(=O)(NCCNC/C=C/c1ccc(Br)cc1)c1cccc2cnccc12 19.5%
O=C(CCCN1CCC(O)(c2cccc(C(F)(F)F)c2)CC1)c1ccc(F)cc1 40.6%
N#C/C(=C\c1ccc(O)c(O)c1)C(=O)NCCCNC(=O)/C(C#N)=C/c1ccc(O)c(O)c1 1.37%
O=C(O)c1cc([N+](=O)[O-])ccc1NCCCc1ccccc1 9.38%
